# According to PubChem BioAssay AID686979 (National Center for Advancing Translational Sciences (NCATS), 2013):
# Among all 420,000 compounds or so, about 50,000 (12%) were called active. Roughly 26% stayed inconclusive and do not appear here. The full list was thinned out, with actives kept by preference. A number with no mark means an inactive call. The call rests on the fitted dose curve; in most records, active means well fitted inhibition curve with a large enough effect; inconclusive means small, poorly fitted or top-dose-only effect; inactive means flat fitted curve, though single readings scatter.
# Experiment: qHTS for Inhibitors of human tyrosyl-DNA phosphodiesterase 1 (TDP1): qHTS in cells in presence of CPT; further: nearly all actives have a fitted effect of over 55% in size
# Conditions: chicken DT40 Tdp1-/-;hTDP1 cells + 20 nM CPT, ATP luminescence, 48 h; series mostly up to 46.2 µM; activity change, negative = growth inhibition: at the top concentration
# Outline: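 Chicken DT40 Tdp1-/- cells complemented with human TDP1, 400 cells/well, exposed to compounds plus 20 nM camptothecin for at least 48 h at 37 C; viability read as ATP content by CellTiter-Glo luminescence.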
# On the % scale 0 is the no-effect control and ±100 the full control effect; potency means the concentration at half of the fitted maximal effect.
Compound,"activity change, negative = growth inhibition",Potency
Cc1nc2ccccc2nc(=O)c1NNc1ccc([N+](=O)[O-])cc1,-28.3%,–
CC(=O)NC(c1ccccc1)c1nc(-c2ccccc2C)cs1 (configuration not stated),-7.32%,–
COCCn1c(=S)[nH]c2cc(C(=O)NCCc3ccc(OC)c(OC)c3)ccc2c1=O,-21.7%,–
CN(CC(=O)NCCc1ccccn1)S(=O)(=O)c1ccc(Cl)cc1,3.55%,–
O=C(c1[nH]ncc1-c1ccc(Cl)cc1)C1CO1 (configuration not stated),–,1.03 µM (active)
Cc1ccc(-c2nn3c(=O)cc(CN4CCN(S(=O)(=O)c5ccc(Cl)cc5)CC4)nc3s2)cc1,-12.6%,–
COc1cccc(CCNC(=O)c2cccc(NC(=O)C3=C(C)OCCS3)c2)c1,–,23.1 µM (active)
CC(C)(C)N1CC(c2nc3ccccc3n2Cc2ccc(F)cc2)CC1=O (configuration not stated),-19.6%,–
COc1ccc(S(=O)(=O)N2CCCC(C(=O)Nc3ccc(NC(=O)c4ccccn4)cc3)C2)cc1 (configuration not stated),–,7.31 µM (active)
O=C(CN1CCN(S(=O)(=O)c2cc(Cl)ccc2Cl)CC1)c1ccc(O)c(O)c1,–,9.2 µM (active)
O=C(/C=C/c1ccc(Cl)c([N+](=O)[O-])c1)c1ccc(O)cc1,–,4.11 µM (active)
Cc1ccc(C)c(N2CCN(S(=O)(=O)c3ccc4c(c3)oc(=O)n4C)CC2)c1,-18.2%,–
Cc1cc(C)cc(NS(=O)(=O)c2ccc(-c3cc(C)no3)s2)c1,–,2.59 µM (active)
COC(=O)C1NN=C(C(=O)c2ccc(Br)cc2)C1c1cccc(Br)c1 (configuration not stated),6.78%,–
O=C(NNC(=O)c1csc(-c2cccnc2)n1)Nc1ccc(Cl)cc1,-15%,–
Cc1cnc(NC(=O)CSc2nnc(-c3ccccc3)n2Cc2ccccc2)s1,-13.7%,–
Cc1cccc(N2CCN(C(=O)/C=C/c3ccco3)CC2)c1C,–,16.4 µM (active)
Cc1ccc(OC(=O)c2cncc(Br)c2)c(C)c1,-11.9%,–
O=C(NCCCN1CCOCC1)c1cnn2c(-c3ccccc3)cc(-c3ccccc3)nc12,–,18.4 µM (active)
CCc1ccc(NC(=O)CSc2nc3c([nH]c4ccccc43)c(=O)n2-c2cccc(OC)c2)cc1,-24.3%,–
CCCNC(=O)c1c(N)n(-c2ccc(S(N)(=O)=O)cc2)c2nc3ccccc3nc12,-3.73%,–
O=C(O)c1ccc(CSc2nc3cccnc3n2Cc2cccc(F)c2)cc1,-1.39%,–
Cc1ccc(NC(=O)c2ccccn2)cc1S(=O)(=O)N1CCOCC1,-21.4%,–
COc1ccc(C(N)c2csc(NC(=O)Nc3cccc(C(F)(F)F)c3)n2)cc1 (configuration not stated),–,18.4 µM (active)
CCOC(=O)C(Cc1ccccc1)NC(=O)CCc1c(C)nc2c(c(C)nn2-c2ccc(C)c(C)c2)c1C (configuration not stated),-29.9%,–
COc1ccc(C)cc1Nc1nc2ccccc2c2nnc(C)n12,-15.5%,–

Compound,"activity change, negative = growth inhibition",Potency
O=C(CSc1ccccc1F)NC1CCS(=O)(=O)C1 (configuration not stated),-0.0027%,–
COc1cc(Cl)c(C)cc1NC(=O)COC(=O)c1cc(SC)ccc1Cl,16.3%,–
CCc1ccc(NC(=O)NC(C)c2ccc3c(c2)OCO3)cc1 (configuration not stated),-12.2%,–
CC(=O)N1N=C(c2ccccc2)OC1c1cccnc1 (configuration not stated),-0.38%,–
COc1ccc(NC(=O)N(C)C[C@@H]2OCc3cn(nn3)CCCC(=O)N([C@H](C)CO)C[C@H]2C)c(OC)c1,-5.76%,–
Cc1cc(C)c(C#N)c(Nc2cccc(Br)c2)n1,-4.23%,–
CCOC(=O)c1sc2nc(C)[nH]c(=O)c2c1C,0.124%,–
COc1ccc2c(CC(=O)OCC(=O)NC(N)=O)coc2c1,-2.76%,–
O=c1ccc2cc(S(=O)(=O)NCCCc3ccccc3)ccc2[nH]1,-0.674%,–
Oc1ccc2ccccc2c1C=Nc1ccccc1,1.22%,–
C[C@@H](C(=O)N1CCNCC1)n1cc(CCC(=O)O)nn1,-8.56%,–
CCOC(=O)C(C(=O)c1ccccc1)C(c1ccccc1)c1nccc2ccccc12 (configuration not stated),–,20.6 µM (active)
CNS(=O)(=O)c1ccc(N2CCCC2=O)c([N+](=O)[O-])c1,21.4%,–
CN(Cc1ccccc1)C(=O)CCc1ccccc1,-7.13%,–
Cc1ccc(S(=O)(=O)NCCCn2ccnc2)cc1C(=O)NC(C)C,-3.13%,–
CC(=O)c1ccc(Nc2nc(C(N)c3ccccc3Cl)cs2)cc1 (configuration not stated),–,14.6 µM (active)
O=S(=O)(c1ccc(Br)c2ccccc12)N1CCOCC1,5.94%,–
Cc1ccc(NC(=O)CN2CCCCC2)c2c1CC(C)(C)O2,-23.3%,–
CC1CCN(C(=O)Cn2cc(C(=O)c3ccco3)c3ccccc32)CC1,-12.7%,–
COc1ccc(C)cc1S(=O)(=O)NC1CCCCC1,0.565%,–
Cc1cccc(OCC(=O)OCC(=O)Nc2ccc(Cl)cn2)c1,0.866%,–
CC1(C(=O)NS(=O)(=O)c2cccc(F)c2)CCN1C(=O)Cc1cc(F)ccc1F (configuration not stated),-10.9%,–
CC(C)c1nc2cc(C(=O)NC(C)c3cnn(C)c3)ccc2o1 (configuration not stated),4.73%,–
Cc1ccc(C(=O)Nc2nnc(-c3ccncc3)s2)o1,-12.2%,–
O=C(CCN1C(=O)C2CCCCC2C1=O)Nc1ccc(OC(F)F)cc1 (configuration not stated),0.993%,–
COCCNC(=O)CN(Cc1ccco1)C(=O)CCC(=O)Nc1nccs1,1.07%,–
